Laboratory results from PubChem BioAssay (NCATS).
Values joined by “and” are separate entries in the source; they are usually repeats but may differ in a detail not shown here. Equal entries are not always repeated. Results filed as inconclusive are left out. Entries that show only a call come without a potency. Active and inactive are the calls of the source. Calls come from the whole dose curve; as a rule, active = well fitted cell-killing curve with a large enough effect; inconclusive = small, poorly fitted or top-dose-only effect, or effect the other way; inactive = no such curve, though single readings can be large or run the other way.

Assay: Viability qHTS for spleen associated tyrosine kinase inhibitor (SYKi) naive MV4-11 cells (AID 1963823); note: nearly all actives have a fitted effect of over 40% in size
Conditions: MV4-11 AML viability, CellTiter-Glo luminescence, 72 h; series mostly up to 45 µM
Excerpt: Department of Medicine, Hematology/Oncology
University Hospital Frankfurt, Germany.
Trials have shown promising clinical activity of the selective SYK inhibitor entospletinib in patients with high expressing HOXA9/MEIS1 acute leukemias. As the development of resistance mechanisms is a common problem in the use of targeted drugs, we performed a chemical library screen to identify drug sensitivities in SYK inhibitor resistant AML cells. […] Glucocorticoids are potent immunosuppressants which work in part by inhibiting the transcription of cytokine genes.
Described herein is a viability screen to look for activity in the SYK inhibitor naive cell line against four NCATS compound libraries (MIPE 5.0, NPC, NPACT, and Kinase) totaling 11372 compounds. Active hits were reacquired for confirmation and further secondary assay testing.
SEQUENCE No. (e.g., 1, 2, 3, etc.); […] (e.g., Cells, Incubation, Reagent, etc.); VALUE; DESCRIPTION.
1; Media; 2uL; white, solid-bottom Corning assay plate.
2; Compounds; 23nL; Echo acoustic dispenser.
3; Cell; 5uL; 500 cells per well.
4: Incubation; 72hr; 37 C, 5% CO2, 95% humidity.
5; Reagent; 3uL; CellTiter-Glo reagent (Promega).
6; Incubation; 10min; room temperature.
7; Detection; Luminescence; ViewLux plate reader (PerkinElmer).
NOTES (numbers refer to Sequence numbers above
1. Quantitative high-throughput screening (qHTS) of small molecule compounds was conducted on naive SYKi MV4-11 cell line.
2. Twenty-three nanoliter of small molecule compounds were added to each assay plates using the Echo acoustic dispenser (Beckman Coulter).
3. Cells were seeded into the assay plates at a final density of 500 cells in 5uL of media per well using the Multi-drop Combi dispenser.
4. Plates were covered with stainless steel gasketed lids and incubated for 72 hours at standard cell culture conditions.
5. Viability was assessed by adding 3uL of CellTiter-Glo detection reagent (Promega).
6. Plates were covered with gasket lids and incubated for 10 minutes at room temperature.
7. Luminescence was measured on a ViewLux plate reader (PerkinElmer).
Potency is the fitted concentration of half-maximal effect.

| Compound | Potency | viability (% of control) |
| --- | --- | --- |
| Cc1ccc(C(=O)Nc2ccc(S(=O)(=O)O)c3cc(S(=O)(=O)O)cc(S(=O)(=O)O)c23)cc1NC(=O)c1cccc(NC(=O)Nc2cccc(C(=O)Nc3cc(C(=O)Nc4ccc(S(=O)(=O)O)c5cc(S(=O)(=O)O)cc(S(=O)(=O)O)c45)ccc3C)c2)c1 | inactive | – |
| CC(C)[C@@H](c1ccc(C(F)(F)F)cc1CN(Cc1cc(C(F)(F)F)cc(C(F)(F)F)c1)c1nnn(C)n1)N1CCC(C(=O)O)CC1 | 16.4 µM (active) | – |
| CCOc1ccc(-c2nc(-c3cccc4c3CCC4NCCO)no2)cc1OCC (stereo not given) | 13 µM (active) | – |
| CCN[C@H]1C[C@H](C)S(=O)(=O)c2sc(S(N)(=O)=O)cc21 | inactive | – |
| CCN(CC)CCCS(=O)(=O)N[C@H](CCc1ccccc1)c1nc(Cc2ccc(Br)cc2)no1 | 20.6 µM (active) | – |
| CC(=O)N1CCc2ccc(O)c(OC3OC(COC4OCC(O)(CO)C4O)C(O)C(O)C3O)c2C1Cc1ccc(O)cc1 (stereo not given) | inactive | – |
| Cc1cccn2c(=O)c(-c3nnn[nH]3)cnc12 | inactive | – |
| Nc1ccc(-c2cnc(N)c(-c3ccc(Cl)cc3)c2)cn1 | 5.8 µM (active) | – |
| NC(=S)N/N=C/c1cccnc1 | inactive | – |
| O=C(NOCC1CC1)c1ccc(F)c(F)c1Nc1ccc(I)cc1Cl | 3.76 µM (active) | – |
| CCn1c(-c2nonc2N)nc2c(C#CCO)ncc(OCCCN)c21 | 0.58 µM (active) | – |
| CC(=O)NC(C)c1ccc(Oc2ccc(OC(C)C)cc2)cc1 (stereo not given) | 10.8 µM (active) | – |
| Cc1c(NC(=O)c2cc(C(N)=O)nc3cc(F)ccc23)c(C(F)(F)F)nn1Cc1ccc(C(C)(C)C)cc1 | 20.9 µM (active) | – |
| C[C@@H]1CC[C@]2(C(=O)O[C@@H]3O[C@H](CO)[C@@H](O)[C@H](O)[C@H]3O)CC[C@]3(C)C(=CCC4[C@@]5(C)C[C@@H](O)[C@H](O)[C@](C)(C(=O)O)C5CC[C@]43C)[C@@H]2[C@]1(C)O (stereo not given in full) | inactive | – |
| CC(C)(Oc1ccc(CCNC(=O)c2ccc(Cl)cc2)cc1)C(=O)O | inactive | – |
| Cc1cc(Nc2cc(C)c(C#N)c(NC(C)CCCC(C)(C)O)n2)n[nH]1 (stereo not given) | 0.259 µM (active) | – |
| NNC(=O)c1ccncc1 | inactive | – |
| COc1ccc(-c2nc(N3CCOCC3)c3sc(CN(C)c4ncc(C(=O)NO)cn4)cc3n2)cn1 | 0.0148 µM (active) | – |
| COc1cccc(OC)c1C(=O)N[C@@H]1C(=O)N2[C@@H]1SC(C)(C)[C@@H]2C(=O)O | inactive | – |
| N#Cc1cc([N+](=O)[O-])c2sc(C(N)=O)[n+]([O-])c2c1 | 1.84 µM (active) | – |

| Compound | Potency | viability (% of control) |
| --- | --- | --- |
| COc1c(C)cnc(Cn2cnc3c(Cl)nc(N)nc32)c1C | 0.132 µM (active) | – |
| CN1CCN(c2cccc(Nc3nc4c(-c5ccc(S(C)(=O)=O)cc5)cccn4n3)c2)CC1 | 146 nM (active) and 132 nM (active) | – |
| Cc1cc(NC(=O)C2=C(O)c3ccccc3S(=O)(=O)N2C)no1 | inactive | – |
| COc1ccccc1O | inactive | – |
| C=CC(C)(CC/C=C(\C)C(=O)OC[C@H]1O[C@@H](OC(C)(C=C)CC/C=C(\C)C(=O)O[C@H]2[C@H](O)[C@@H](O)[C@H](OC(C)(C=C)CC/C=C(\C)C(=O)O)O[C@@H]2CO)[C@H](O)[C@@H](O)[C@@H]1O)O[C@@H]1O[C@H](CO)[C@@H](O)[C@H](O)[C@H]1O (stereo not given in full) | – | 81.1% [at 9.25 µM] (inactive) |
| CC(=O)O[C@@H]1CC2C(C)(C)C(=O)C=C[C@]2(C)C2CC[C@@]3(C)[C@H](c4ccoc4)OC(=O)[C@H]4O[C@]43[C@@]21C (stereo not given in full) | 10 µM (active) | – |
| Cn1ccc2cc3c(cc21)CCN3C(=O)Nc1cccnc1 | inactive | – |
| CNc1ncc2cc(-c3cc(NC(=O)NCCC(C)(C)C)c(F)cc3C)c(C)nc2n1 | 0.103 µM (active) | – |
| C/C=C(\C)C(=O)O[C@H]1[C@H](O)[C@]2(COC(C)=O)[C@H](O)C[C@]3(C)C(=CCC4[C@@]5(C)CC[C@H](O[C@@H]6O[C@H](C(=O)O)[C@@H](O[C@@H]7O[C@H](CO)[C@@H](O)[C@H](O)[C@H]7O)[C@H](O)[C@H]6O[C@@H]6O[C@H](CO)[C@@H](O)[C@H](O)[C@H]6O)[C@](C)(CO)C5CC[C@]43C)[C@@H]2CC1(C)C (stereo not given in full) | – | 88% [at 9.25 µM] (inactive) |
| CC(C)CNC(=O)/C=C/CCCCc1ccc2c(c1)OCO2 | inactive | – |
| O=C(O)C1CCCN(CCC=C(c2ccccc2)c2ccccc2)C1 (stereo not given) | inactive | – |
| CCC(C)(NC(=O)C(CCC(N)=O)NC(=O)C1CC(O)CN1C(=O)C(C)(C)NC(=O)C(C)(C)NC(=O)C(CC(C)C)NC(=O)CNC(=O)C(NC(=O)C(C)(C)NC(=O)C(C)(C)NC(=O)C(C)(C)NC(=O)C(Cc1ccccc1)NC(C)=O)C(C)C)C(=O)N1CC(O)CC1C(=O)NC(C)(C)C(=O)NC(CO)Cc1ccccc1 (stereo not given) | 1.74 µM (active) | – |
| O=C(NCCN1CCCC1)c1cc(-c2ccc(CN3CCOCC3)cc2)nc2ccc(F)cc12 | inactive | – |
| C=CC(=O)N1CC/C(=C\c2ccc(F)c([N+](=O)[O-])c2)C(=O)/C(=C/c2ccc(F)c([N+](=O)[O-])c2)C1 | 0.0332 µM (active) | – |
| CCC(C)C(N)C(=O)NCCN1CCOCC1 (stereo not given) | inactive | – |
| C[C@@]12C(=O)OC(=O)[C@]1(C)C1CCC2O1 | 2.66 µM (active) | – |
| C/C=C/C(O)C1OC(=O)CC1Nc1ccc(C(=O)O)cc1 (stereo not given) | inactive | – |
| C=C[C@H]1[C@H](O[C@@H]2O[C@H](CO)[C@@H](O)[C@H](O)[C@H]2O)OC=C(C(=O)OC)[C@H]1C/C=C(/C=O)[C@@H]1C(C(=O)OC)=CO[C@@H](O[C@@H]2O[C@H](CO)[C@@H](O)[C@H](O)[C@H]2O)[C@@H]1C=C | inactive | – |
| O=C(O)CCCC[C@@H]1SC[C@@H]2NC(=O)N[C@@H]21 | inactive | – |
| CC[C@H](C)[C@@H]([C@@H](CC(=O)N1CCC[C@H]1[C@H](OC)[C@@H](C)C(=O)N[C@@H](Cc1ccccc1)c1nccs1)OC)N(C)C(=O)[C@@H](NC(=O)[C@H](C(C)C)N(C)C)C(C)C | inactive | – |
